From PubChem BioAssay (NCI)
This is part of a sample that, as a whole, favours compounds with a hit. Of some 83,000 tested, about 20% had one in any assay.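 96-well plates, one dose, 48 hours. Percent growth reported; active if below 10.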 The source made the active and inactive calls.

Assays:
Experiment in all cases: NCI-60 one-dose screen, 48 h (100 = growth as untreated, 0 = no growth, -100 = all killed)
Conditions in all cases: 10 µM unless noted
HT29 colon = system: HT29 colon
SNB-19 CNS = system: SNB-19 CNS
U251 CNS = system: U251 CNS
PC-3 prostate = system: PC-3 prostate
SK-MEL-5 melanoma = system: SK-MEL-5 melanoma
UACC-62 melanoma = system: UACC-62 melanoma
LOX IMVI melanoma = system: LOX IMVI melanoma
SK-MEL-28 melanoma = system: SK-MEL-28 melanoma
SK-MEL-2 melanoma = system: SK-MEL-2 melanoma
EKVX NSCLC = system: EKVX NSCLC
SN12C renal = system: SN12C renal
UO-31 renal = system: UO-31 renal
TK-10 renal = system: TK-10 renal
ACHN renal = system: ACHN renal
CAKI-1 renal = system: CAKI-1 renal
A498 renal = system: A498 renal
CCRF-CEM leukemia = system: CCRF-CEM leukemia
MOLT-4 leukemia = system: MOLT-4 leukemia
SNB-75 CNS = system: SNB-75 CNS

Measured: growth

COc1ccc(OC)c([N+](=O)[O-])c1C(=O)CNC(C)=O
inactive: HT29 colon 109% | SNB-19 CNS 93.5% | U251 CNS 97% | PC-3 prostate 101% | SK-MEL-5 melanoma 101% | UACC-62 melanoma 95.8% | LOX IMVI melanoma 103% | SK-MEL-28 melanoma 114% | SK-MEL-2 melanoma 109% | EKVX NSCLC 97.5% | SN12C renal 100% | UO-31 renal 84.7% | TK-10 renal 105% | ACHN renal 100% | CAKI-1 renal 96.4% | A498 renal 94.1% | CCRF-CEM leukemia 110% | MOLT-4 leukemia 101%

COC(=O)[C@]1(C)CC[C@]2(C)CC[C@]3(C)C(=CC(=O)[C@@H]4[C@@]5(C)CCC(=O)NC(C)(C)[C@@H]5CC[C@]43C)[C@@H]2C1
active: HT29 colon -55% [100 µM] | SNB-75 CNS -83.3% [100 µM] | SNB-19 CNS -89.8% [100 µM] | U251 CNS -89.2% [100 µM] | PC-3 prostate -65.8% [100 µM] | SK-MEL-5 melanoma -94% [100 µM] | UACC-62 melanoma -88.9% [100 µM] | LOX IMVI melanoma -97.7% [100 µM] | SK-MEL-28 melanoma -67.3% [100 µM] | SK-MEL-2 melanoma -83.2% [100 µM] | EKVX NSCLC -45.1% [100 µM] | SN12C renal -81.1% [100 µM] | UO-31 renal -93.3% [100 µM] | TK-10 renal -26.3% [100 µM] | ACHN renal -39.8% [100 µM] | CAKI-1 renal -20% [100 µM] | A498 renal -91.4% [100 µM] | CCRF-CEM leukemia -25.4% [100 µM] | MOLT-4 leukemia -20.7% [100 µM]

Cc1cc(NN=C(c2ccc(O)cc2)c2ccc(O)cc2)c([N+](=O)[O-])cc1[N+](=O)[O-]
inactive: HT29 colon 91.5% | SNB-75 CNS 74.3% | SNB-19 CNS 89.3% | U251 CNS 49.4% | PC-3 prostate 38.4% | SK-MEL-5 melanoma 46% | UACC-62 melanoma 69.1% | LOX IMVI melanoma 25.3% | SK-MEL-28 melanoma 61.6% | EKVX NSCLC 14.9% | SN12C renal 74.2% | TK-10 renal 51.4% | ACHN renal 43.7% | CAKI-1 renal 65.1% | A498 renal 85.9% | CCRF-CEM leukemia 119% | MOLT-4 leukemia 108%
active: SK-MEL-2 melanoma 0.57% | UO-31 renal 6.74%

C#CCOc1ccc(C2=NN(CC3CC3)C3N=C(Cl)c4ncn(CC5CC5)c4N23)cc1OCC#C (stereo not drawn)
inactive: HT29 colon 84.3% | SNB-75 CNS 84.6% | SNB-19 CNS 98.7% | U251 CNS 70.5% | PC-3 prostate 63.7% | SK-MEL-5 melanoma 60.9% | LOX IMVI melanoma 68.4% | SK-MEL-28 melanoma 93.6% | SK-MEL-2 melanoma 82.7% | EKVX NSCLC 80.1% | SN12C renal 82.2% | UO-31 renal 46.9% | TK-10 renal 76% | ACHN renal 62% | CAKI-1 renal 43.7% | A498 renal 50.9% | CCRF-CEM leukemia 64.3% | MOLT-4 leukemia 61%

CC1(C)CC[C@]2(C(=O)O)CC[C@]3(C)[C@H](CC[C@@H]4[C@@]5(C)CCC(=O)C(C)(C)[C@@H]5CC[C@]43C)[C@H]2[C@H]1OC(=O)C(F)(F)F
active: HT29 colon -37.7% [100 µM] | SNB-75 CNS -36.5% [100 µM] | SNB-19 CNS -78.4% [100 µM] | U251 CNS -71.4% [100 µM] | PC-3 prostate -56.4% [100 µM] | SK-MEL-5 melanoma -94.2% [100 µM] | UACC-62 melanoma -85.2% [100 µM] | LOX IMVI melanoma -99.1% [100 µM] | SK-MEL-28 melanoma -58.5% [100 µM] | SK-MEL-2 melanoma -71.8% [100 µM] | EKVX NSCLC -69.6% [100 µM] | SN12C renal -82.1% [100 µM] | UO-31 renal -96.4% [100 µM] | TK-10 renal -84.1% [100 µM] | ACHN renal -94.1% [100 µM] | CAKI-1 renal -71.2% [100 µM] | A498 renal -81.2% [100 µM] | CCRF-CEM leukemia -25% [100 µM] | MOLT-4 leukemia -26.4% [100 µM]

C=CCCCCOc1ccccc1-c1cnc(OCCCCC=C)n1C
inactive: HT29 colon 18.1% | SNB-75 CNS 81.9% | SNB-19 CNS 91.1% | U251 CNS 68.6% | PC-3 prostate 73.5% | SK-MEL-5 melanoma 83.7% | UACC-62 melanoma 55.7% | LOX IMVI melanoma 69.1% | SK-MEL-28 melanoma 73.4% | SK-MEL-2 melanoma 46.1% | EKVX NSCLC 85.2% | SN12C renal 91.1% | UO-31 renal 69.3% | TK-10 renal 75% | CAKI-1 renal 54.9% | A498 renal 51.1% | CCRF-CEM leukemia 80.9% | MOLT-4 leukemia 91.4%

O=C1CC(c2ccccc2)Cc2nc3ccc(Cl)cc3cc21 (stereo not drawn)
inactive: SNB-75 CNS 29.7% | SNB-19 CNS 24.9% | U251 CNS 18.8% | PC-3 prostate 27.7% | UACC-62 melanoma 29.3% | LOX IMVI melanoma 29.7% | SK-MEL-28 melanoma 50.6% | SK-MEL-2 melanoma 57.1% | EKVX NSCLC 30.2% | SN12C renal 28.3% | UO-31 renal 35% | TK-10 renal 71.2% | ACHN renal 30.8% | CAKI-1 renal 29.2% | CCRF-CEM leukemia 10.4% | MOLT-4 leukemia 11.6%
active: HT29 colon 4.39% | SK-MEL-5 melanoma -14.3% | A498 renal -17.4%

Cc1ccc(S(=O)(=O)Oc2ccc([N+](=O)[O-])cc2[N+](=O)[O-])cc1
inactive: HT29 colon 98.2% | SNB-75 CNS 98.9% | SNB-19 CNS 110% | U251 CNS 94.4% | PC-3 prostate 83.6% | SK-MEL-5 melanoma 76.5% | UACC-62 melanoma 82.5% | LOX IMVI melanoma 10.1% | SK-MEL-28 melanoma 113% | SK-MEL-2 melanoma 78.8% | EKVX NSCLC 101% | SN12C renal 32.7% | UO-31 renal 73.6% | TK-10 renal 110% | ACHN renal 104% | CAKI-1 renal 82.3% | A498 renal 94.3% | CCRF-CEM leukemia 23% | MOLT-4 leukemia 54.2%

COc1ccc(-c2cc(-c3ccc(OC)c(OC)c3)nc(SCCCCCC(=O)NO)n2)cc1
inactive: HT29 colon 31.3% | SNB-19 CNS 65.8% | U251 CNS 38.3% | PC-3 prostate 64.5% | SK-MEL-5 melanoma 31.9% | UACC-62 melanoma 24% | LOX IMVI melanoma 56.9% | SK-MEL-2 melanoma 52.5% | EKVX NSCLC 62.5% | SN12C renal 77% | UO-31 renal 68.6% | TK-10 renal 44.9% | ACHN renal 81.3% | CAKI-1 renal 53.7% | A498 renal 66.7% | CCRF-CEM leukemia 22.7% | MOLT-4 leukemia 14%

CC(C)[C@H]1COC(=O)N1[C@@H]1C(=O)N([C@@H](CCC(=O)N2CCN(C3CCCC3)CC2)C(=O)N[C@@H]2CCCc3ccccc32)[C@@H]1/C=C/c1cccc(Cl)c1
inactive: HT29 colon 13% | SNB-75 CNS 92% | SNB-19 CNS 56.6% | U251 CNS 46.6% | PC-3 prostate 25.7% | SK-MEL-5 melanoma 11.7% | UACC-62 melanoma 67.8% | SK-MEL-28 melanoma 71.7% | SK-MEL-2 melanoma 60% | EKVX NSCLC 58.8% | SN12C renal 59.6% | UO-31 renal 43.5% | TK-10 renal 54.2% | ACHN renal 57.8% | CAKI-1 renal 59.3% | A498 renal 27.9% | CCRF-CEM leukemia 42% | MOLT-4 leukemia 24.1%
active: LOX IMVI melanoma -18.3%

CC[C@]12C=CCN3CC[C@@]4(c5ccc(OC)cc5N(C)[C@H]4[C@@](O)(C(=O)OC)[C@@H]1OC(=O)CCC(=O)N[C@H](Cc1c[nH]c4ccccc14)C(=O)OC)[C@@H]32
active: HT29 colon 5.23% [100 µM] | SNB-75 CNS -68.8% [100 µM] | SNB-19 CNS -51.2% [100 µM] | U251 CNS 3.72% [100 µM] | PC-3 prostate -15.8% [100 µM] | SK-MEL-5 melanoma -53% [100 µM] | UACC-62 melanoma -61.1% [100 µM] | LOX IMVI melanoma -54.4% [100 µM] | SK-MEL-28 melanoma -49.6% [100 µM] | SK-MEL-2 melanoma -48.8% [100 µM] | EKVX NSCLC -58.7% [100 µM] | SN12C renal -68.7% [100 µM] | UO-31 renal -55.5% [100 µM] | TK-10 renal -38.7% [100 µM] | ACHN renal -64.7% [100 µM] | CAKI-1 renal -71% [100 µM] | A498 renal -49.9% [100 µM] | CCRF-CEM leukemia 7.07% [100 µM] | MOLT-4 leukemia -12.4% [100 µM]

CCOC(=O)n1cc(C2=C(c3ccc(OC)c(OC)c3)COC2=O)c2ccccc21
inactive: SNB-75 CNS 13.9% | SNB-19 CNS 32.6% | U251 CNS 23.6% | PC-3 prostate 12% | UACC-62 melanoma 32.9% | LOX IMVI melanoma 39.1% | SK-MEL-28 melanoma 63.8% | SK-MEL-2 melanoma 62.1% | EKVX NSCLC 51.5% | SN12C renal 18.5% | UO-31 renal 26.5% | TK-10 renal 53.7% | ACHN renal 23.1% | CAKI-1 renal 23.6% | CCRF-CEM leukemia 17.6% | MOLT-4 leukemia 11.6%
active: HT29 colon 1.19% | SK-MEL-5 melanoma -38.9% | A498 renal -25.3%
